In PubChem BioAssay (NCATS):
“And” between values parts separate entries of the source, which are not always exact repeats. Equal values may be shown once. Records with an inconclusive call do not appear. Entries that show only a call come without a potency. Unmarked numbers belong to inactive results. The source made the active and inactive calls. Calls come from the whole dose curve; as a rule, active = well fitted curve in the direction sought with a large enough effect; inconclusive = small, poorly fitted or top-dose-only effect, or another doubt; inactive = no such curve, though single readings can be large; an effect the other way counts as inactive or inconclusive.

How the values were obtained:
[1] = Viability qHTS for spleen associated tyrosine kinase inhibitor (SYKi) drug resistant MV4-11 cells (AID 1963824); note: nearly all actives have a fitted effect of over 35% in size
Method in brief: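 SYK inhibitor-resistant MV4-11 AML cells, 500 per well, added to predispensed compounds and incubated 72 hr at 37 C, 5% CO2. Viability measured by CellTiter-Glo luminescence after 10 min at room temperature.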

[2] = Quantitative highthroughput screen to assess conditional lethalithy of NOMO1 cells grown in RPMI1640 with untreated serum (RPMI+s) (AID 1963876); note: nearly all actives have a fitted effect of over 35% in size
Method in brief: (§1)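 Each medium arm—HPLM with 10% dialyzed FBS, or RPMI1640 with 5 mM glucose and 10% untreated or dialyzed FBS—was screened against an 11-point, 3-fold compound titration for 48 h at 37 °C, with CellTiter-Glo luminescence as endpoint.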

[3] = Quantitative highthroughput screen to assess conditional lethalithy of NOMO1 cells grown in Human Plasma-Like Medium with dialyzed fetal bovine serum (HPLM+ds) (AID 1963878); note: nearly all actives have a fitted effect of over 35% in size
Method in brief: as §1

[4] = Quantitative highthroughput screen to assess conditional lethalithy of P12 Ichikawa cells grown in Human Plasma-Like Medium with dialyzed fetal bovine serum (HPLM+ds) (AID 1963879); settings: Potency: viability; note: nearly all actives have a fitted effect of over 35% in size; for Viability: series mostly up to about 46 µM
Method in brief: as §1

[5] = Quantitative highthroughput screen to assess conditional lethalithy of P12 Ichikawa cells grown in RPMI1640 with dialyzed fetal bovine serum (RPMI+ds) (AID 1963880); settings: Potency: P12-Ichikawa viability; note: nearly all actives have a fitted effect of over 35% in size
Method in brief: as §1

[6] = Quantitative highthroughput screen to assess conditional lethalithy of P12 Ichikawa cells grown in RPMI1640 with untreated serum (RPMI+s) (AID 1963881); settings: Potency: viability; note: nearly all actives have a fitted effect of over 35% in size; for Viability: series mostly up to about 46 µM
Method in brief: as §1

[7] = Quantitative highthroughput screen to assess conditional lethalithy of SEM cells grown in Human Plasma-Like Medium with dialyzed fetal bovine serum (HPLM+ds) (AID 1963882); note: nearly all actives have a fitted effect of over 35% in size; for Viability: series mostly up to about 46 µM
Method in brief: as §1

[8] = Quantitative highthroughput screen to assess conditional lethalithy of SEM cells grown in RPMI1640 with unreated serum (RPMI+s) (AID 1963883); note: nearly all actives have a fitted effect of over 35% in size
Method in brief: as §1

[9] = Cellular viability qHTS for adrenocortical cancer (ACC) cell line SW-13 (AID 1963989); settings: SW-13 ACC cells viability, CellTiter-Glo, 48 h; activity (max response): active compounds read low; note: nearly all actives have a fitted effect of over 65% in size;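 for activity (max response): cells grown in serum-free medium with ITS supplement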
Method in brief: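 Compound titrations (up to 46 uM final, in DMSO) were applied to SW-13 cells for 48 h at 37C/5% CO2. Reading used CellTiter-Glo after 20 min at room temperature; fitted curves yielded IC50 and efficacy.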

[10] = Cellular viability qHTS for adrenocortical cancer (ACC) cell line NCI-H295R (AID 1963990); note: nearly all actives have a fitted effect of over 60% in size
Method in brief: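 Readout: CellTiter-Glo luminescence, 20 min RT. Exposure: 48 h, 37C/5% CO2. Cells: NCI-H295R, ITS-DMEM serum-free. Range: up to 46 uM. Analysis: 4PL fit, IC50 plus efficacy.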

[11] = Quantitative highthroughput screen to assess conditional lethalithy of NOMO1 cells grown in RPMI1640 with dialyzed fetal bovine serum (RPMI+ds) (AID 1963877); note: nearly all actives have a fitted effect of over 30% in size; for Viability: series mostly up to about 46 µM
Method in brief: as §1

[12] = Quantitative highthroughput screen to assess conditional lethalithy of SEM cells grown in RPMI1640 with dialyzed fetal bovine serum (RPMI+ds) (AID 1963884); note: nearly all actives have a fitted effect of over 35% in size; for Viability: series mostly up to about 46 µM
Method in brief: as §1
Potency is the fitted concentration of half-maximal effect.

| Compound | Potency [1] | Potency [2] | Potency [3] | Potency [4] | Potency [5] | Potency [6] | Potency [7] | Potency [8] | Potency [9] | activity (max response) [9] | Potency [10] | Potency [11] | Potency [12] |
| --- | --- | --- | --- | --- | --- | --- | --- | --- | --- | --- | --- | --- | --- |
| CCOC(=O)N1CCC(=C2c3ccc(Cl)cc3CCc3cccnc32)CC1 | 8.41 µM (active) | inactive | inactive | inactive | inactive | inactive | inactive | inactive | 4.61 µM (active) |  |  |  |  |
| C[C@@H]1CC[C@@]2(OC1)OC1CC3C4CC=C5CC(O)CCC5(C)C4CCC3(C)C1[C@@H]2C (stereo not given in full) | inactive | 14.8 µM (active) | 13.2 µM (active) | 11.8 µM (active) | 18.7 µM (active) |  |  |  |  | -3.87% | inactive |  |  |
| C[C@@H]1CN(CC(=O)N2CC(C)(C)c3ncc(Cc4ccc(F)cc4)cc32)[C@@H](CN2CCOC[C@H]2C)CN1 | 0.468 µM (active) | inactive |  | inactive | inactive | inactive | inactive |  |  | -27% |  | 20.9 µM (active) | inactive |
| N#CC(c1ccc(Cl)cc1)c1c(Cl)cc(-n2ncc(=O)[nH]c2=O)cc1Cl (stereo not given) | 26.3 µM (active) | inactive | inactive |  |  | inactive |  | inactive |  |  |  | inactive | inactive |
| Cc1cc2c(cc1C1(c3ccc(C(=O)O)cn3)CC1)C(C)(C)CCC2(C)C | 0.468 µM (active) | inactive |  | inactive |  | inactive | inactive | inactive |  | 9.77% | inactive | inactive | 0.0662 µM (active) |
| O=C(Nc1nc2ccccc2n1CCN1CCOCC1)c1cccc([N+](=O)[O-])c1 | 2.63 µM (active) | inactive |  | inactive | inactive | inactive | inactive | inactive |  | 3.94% | inactive | inactive |  |
| COc1ccc(-c2cc3nccn3c(Nc3ncccc3C(N)=O)n2)cc1OC | 0.206 µM (active) | inactive |  | inactive | inactive | inactive |  |  |  | -18.6% | inactive | inactive |  |
| O=C(c1ccc(F)cc1)N1CCC[C@H](c2nc(-c3ccc(F)cc3)no2)C1 | 11.8 µM (active) | inactive | inactive |  |  |  | inactive | inactive |  | -11.7% | inactive | inactive | inactive |
| Cc1cccc(C)c1OCC(=O)N[C@@H](Cc1ccccc1)[C@@H](O)C[C@H](Cc1ccccc1)NC(=O)[C@H](C(C)C)N1CCCNC1=O | 23.7 µM (active) | inactive |  |  |  |  |  |  |  |  | 16.4 µM (active) | inactive |  |
| c1cc(-c2sc(-c3ccncc3)c(-c3ccncc3)c2-c2ccncc2)ccn1 | 18.6 µM (active) | inactive |  |  | inactive | inactive | 2.96 µM (active) | 2.35 µM (active) |  |  |  | inactive | 2.64 µM (active) |
| CC(=O)Oc1ccccc1C(=O)Nc1ncc([N+](=O)[O-])s1 | 11.9 µM (active) and 20.9 µM (active) | inactive |  |  |  | inactive |  | inactive |  |  | inactive | inactive |  |
| O=C1NC(=O)C(c2ccccc2[N+](=O)[O-])=C1Nc1ccc(O)c(Cl)c1 | 16.6 µM (active) | 18.7 µM (active) |  |  | 14.8 µM (active) |  | 16.6 µM (active) |  |  | -17.3% | inactive | 18.7 µM (active) |  |
| Cc1cc([C@@H](C)Nc2ccccc2C(=O)O)c2nc(N3CCOCC3)cc(=O)n2c1 | 7.08 µM (active) and 5.25 µM (active) | 13.6 µM (active) | 8.55 µM (active) |  |  |  | 13.6 µM (active) | 10.8 µM (active) |  |  |  | 12.1 µM (active) | 9.59 µM (active) |
| CN(Cc1cc(Br)cc(Br)c1N)C1CCCCC1 | 10.6 µM (active) | inactive |  | inactive | inactive | inactive | inactive | inactive |  |  |  | inactive | inactive |
| Cc1ccc(Nc2cc(-c3cccc(N4C(=O)c5ccccc5C4=O)c3)ncn2)cc1NS(C)(=O)=O | 16.6 µM (active) | inactive |  |  | inactive | inactive |  | inactive |  |  |  | inactive |  |
| COCCCOc1cc(C[C@@H](C[C@H](N)[C@@H](O)C[C@H](C(=O)NCC(C)(C)C(N)=O)C(C)C)C(C)C)ccc1OC | 168 nM (active) and 5.9 µM (active) | inactive | inactive | inactive | inactive | inactive | inactive | inactive |  | 6.05% | inactive |  | inactive |
| O=c1cc(-c2ccccc2)oc2cc(O)c(O)c(O)c12 | 18.6 µM (active) | 5.9 µM (active) | inactive | 5.9 µM (active) |  | 9.35 µM (active) |  | 4.18 µM (active) |  | -15.6% |  |  | 8.33 µM (active) |
| O=C1C(Cl)=C(NCCN2CCOCC2)C(=O)c2ncccc21 | 2.09 µM (active) | 10.5 µM (active) |  |  | 20.9 µM (active) | 23.5 µM (active) | 10.5 µM (active) | 4.69 µM (active) | 3.55 µM (active) |  | 3.98 µM (active) | 9.35 µM (active) | 7.43 µM (active) |
